Values joined by “and” are separate entries in the source; they are usually repeats but may differ in a detail not shown here. Equal entries are not always repeated. Hit rate of the full screen: of about 5,500 compounds, about 2,000 (36%) were called active. Another 18% or so got no clear call; they are omitted. Rule as the data show it: active = normalized growth mostly below about 0.91 (no sharp cut-off); inconclusive = no clear call, values can overlap the other calls; inactive = mostly above about 0.92. This is one part of the list.
Experiment: chemical genetic growth profiling, strain panel (AID 1159580);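 also: tested at 20 µM; growth read once vehicle control cultures reached saturation at 30 °C; 1 = growth at the plate median or of vehicle wells; lower values mean less growth of the strain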
Conditions: growth OD

Measured: normalized growth

NC(=O)c1cnccn1
inactive: S. cerevisiae deletion strains, locus YJR075W, strain HOC1, stronger effect = lower value 1.03 | S. cerevisiae deletion strains, locus YKL009W, strain mrt4, stronger effect = lower value 1.02 | S. cerevisiae deletion strains, locus YKL068W, stronger effect = lower value 1 | S. cerevisiae deletion strains, locus YKL085W, strain MDH1 (second series), stronger effect = lower value 1.01 | S. cerevisiae deletion strains, locus YKL085W, strain MDH1, stronger effect = lower value 1.01 | S. cerevisiae deletion strains, locus YKL160W, strain elf1, stronger effect = lower value 0.967 | S. cerevisiae deletion strains, locus YKL190W, strain CNB1, stronger effect = lower value 1.01 | S. cerevisiae deletion strains, locus YKR001C, strain vps1, stronger effect = lower value 0.999 | S. cerevisiae deletion strains, locus YKR026C, strain gcn3, stronger effect = lower value 0.992 | S. cerevisiae deletion strains, locus YKR091W, strain srl3, stronger effect = lower value 0.99 | S. cerevisiae deletion strains, locus YLL001W, strain dnm1, stronger effect = lower value 0.955 | S. cerevisiae deletion strains, locus YLL026W, stronger effect = lower value 0.979 | S. cerevisiae deletion strains, locus YLL041C, strain sdh2, stronger effect = lower value 0.993 | S. cerevisiae deletion strains, locus YLR027C, strain aat2, stronger effect = lower value 0.976 | S. cerevisiae deletion strains, locus YLR039C, strain RIC1, stronger effect = lower value 1.05 | S. cerevisiae deletion strains, locus YLR058C, strain SHM2, stronger effect = lower value 1 | S. cerevisiae deletion strains, locus YLR102C, strain apc9, stronger effect = lower value 0.999 | S. cerevisiae deletion strains, locus YLR113W, strain HOG1, stronger effect = lower value 0.99 | S. cerevisiae deletion strains, locus YLR221C, strain rsa3, stronger effect = lower value 1.01 | S. cerevisiae deletion strains, locus YLR258W, strain gsy2, stronger effect = lower value 1.01 | S. cerevisiae deletion strains, locus YLR262C, strain YPT6 (second series), stronger effect = lower value 0.965 | S. cerevisiae deletion strains, locus YLR262C, strain YPT6, stronger effect = lower value 0.979 | S. cerevisiae deletion strains, locus YLR268W, strain sec22, stronger effect = lower value 1.05 | S. cerevisiae deletion strains, locus YLR320W, strain mms22, stronger effect = lower value 0.981 | S. cerevisiae deletion strains, locus YLR330W, strain CHS5, stronger effect = lower value 1.01 | S. cerevisiae deletion strains, locus YLR342W, strain FKS1 (second series), stronger effect = lower value 1.02 | S. cerevisiae deletion strains, locus YLR342W, strain FKS1, stronger effect = lower value 0.968 | S. cerevisiae deletion strains, locus YLR357W, strain rsc2, stronger effect = lower value 0.967 | S. cerevisiae deletion strains, locus YLR370C, strain arc18, stronger effect = lower value 0.999 | S. cerevisiae deletion strains, locus YLR371W, strain rom2, stronger effect = lower value 1.01 | S. cerevisiae deletion strains, locus YLR384C, strain iki3, stronger effect = lower value 0.977 | S. cerevisiae deletion strains, locus YLR418C, strain cdc73, stronger effect = lower value 1 | S. cerevisiae deletion strains, locus YML016C, strain PPZ1, stronger effect = lower value 1 | S. cerevisiae deletion strains, locus YML032C, strain rad52, stronger effect = lower value 1.02 | S. cerevisiae deletion strains, locus YML120C, strain ndi1, stronger effect = lower value 0.98 | S. cerevisiae deletion strains, locus YML124C, strain tub3, stronger effect = lower value 0.998 | S. cerevisiae deletion strains, locus YMR058W, strain fet3, stronger effect = lower value 0.98 | S. cerevisiae deletion strains, locus YMR078C, strain ctf18, stronger effect = lower value 1 | S. cerevisiae deletion strains, locus YMR125W, strain sto1, stronger effect = lower value 0.999 | S. cerevisiae deletion strains, locus YMR129W, stronger effect = lower value 0.993 | S. cerevisiae deletion strains, locus YMR205C, strain PFK2, stronger effect = lower value 0.998 | S. cerevisiae deletion strains, locus YMR223W, strain ubp8, stronger effect = lower value 0.985 | S. cerevisiae deletion strains, locus YMR231W, strain pep5, stronger effect = lower value 0.982 | S. cerevisiae deletion strains, locus YMR307W, strain GAS1, stronger effect = lower value 1.01 | S. cerevisiae deletion strains, locus YNL067W, strain RPL9B, stronger effect = lower value 1 | S. cerevisiae deletion strains, locus YNL071W, strain lat1, stronger effect = lower value 1.01 | S. cerevisiae deletion strains, locus YNL128W, strain TEP1, stronger effect = lower value 1.02 | S. cerevisiae deletion strains, locus YNL153C, strain GIM3, stronger effect = lower value 1 | S. cerevisiae deletion strains, locus YNL175C, strain NOP13, stronger effect = lower value 1 | S. cerevisiae deletion strains, locus YNL183C, strain NPR1, stronger effect = lower value 0.998 | S. cerevisiae deletion strains, locus YNL197C, strain WHI3, stronger effect = lower value 0.995 | S. cerevisiae deletion strains, locus YNL209W, strain ssb2, stronger effect = lower value 1 | S. cerevisiae deletion strains, locus YNL224C, strain SQS1, stronger effect = lower value 0.991 | S. cerevisiae deletion strains, locus YNL233W, strain BNI4, stronger effect = lower value 1.01 | S. cerevisiae deletion strains, locus YNL248C, strain rpa49, stronger effect = lower value 1.01 | S. cerevisiae deletion strains, locus YNL250W, strain rad50, stronger effect = lower value 0.998 | S. cerevisiae deletion strains, locus YNL271C, strain bni1, stronger effect = lower value 1 | S. cerevisiae deletion strains, locus YNL298W, strain CLA4, stronger effect = lower value 0.997 | S. cerevisiae deletion strains, locus YNL307C, strain MCK1, stronger effect = lower value 1.01 | S. cerevisiae deletion strains, locus YNL322C, strain KRE1 (second series), stronger effect = lower value 0.984 | S. cerevisiae deletion strains, locus YNR049C, strain mso1, stronger effect = lower value 0.998 | S. cerevisiae deletion strains, locus YNR052C, strain pop2, stronger effect = lower value 0.99 | S. cerevisiae deletion strains, locus YOL006C, strain TOP1, stronger effect = lower value 0.999 | S. cerevisiae deletion strains, locus YOL012C, strain htz1 1.57 | S. cerevisiae deletion strains, locus YOL147C, strain pex11, stronger effect = lower value 1 | S. cerevisiae deletion strains, locus YOR001W, strain rrp6, stronger effect = lower value 0.983 | S. cerevisiae deletion strains, locus YOR061W, strain CKA2, stronger effect = lower value 1 | S. cerevisiae deletion strains, locus YOR069W, strain VPS5, stronger effect = lower value 1.01 | S. cerevisiae deletion strains, locus YOR070C, strain gyp1, stronger effect = lower value 1 | S. cerevisiae deletion strains, locus YOR080W, strain dia2, stronger effect = lower value 0.978 | S. cerevisiae deletion strains, locus YOR083W, strain WHI5 (second series), stronger effect = lower value 1.02 | S. cerevisiae deletion strains, locus YOR083W, strain WHI5, stronger effect = lower value 0.955 | S. cerevisiae deletion strains, locus YOR106W, strain vam3, stronger effect = lower value 0.992 | S. cerevisiae deletion strains, locus YOR136W, strain idh2, stronger effect = lower value 0.988 | S. cerevisiae deletion strains, locus YOR144C, strain elg1, stronger effect = lower value 1 | S. cerevisiae deletion strains, locus YOR184W, strain ser1, stronger effect = lower value 1 | S. cerevisiae deletion strains, locus YOR231W, strain MKK1, stronger effect = lower value 1 | S. cerevisiae deletion strains, locus YOR265W, strain rbl2, stronger effect = lower value 0.985 | S. cerevisiae deletion strains, locus YOR270C, strain vph1, stronger effect = lower value 1.02 | S. cerevisiae deletion strains, locus YOR290C, strain snf2, stronger effect = lower value 1.02 | S. cerevisiae deletion strains, locus YOR316C, strain cot1, stronger effect = lower value 1.01 | S. cerevisiae deletion strains, locus YPL051W, strain arl3, stronger effect = lower value 0.993 | S. cerevisiae deletion strains, locus YPL055C, strain LGE1, stronger effect = lower value 0.976 and 0.968 | S. cerevisiae deletion strains, locus YPL078C, strain atp4, stronger effect = lower value 0.957 | S. cerevisiae deletion strains, locus YPL106C, strain sse1, stronger effect = lower value 0.97 | S. cerevisiae deletion strains, locus YPL240C, strain hsp82, stronger effect = lower value 0.979 | S. cerevisiae deletion strains, locus YPL241C, strain CIN2, stronger effect = lower value 1.01 | S. cerevisiae deletion strains, locus YPL256C, strain CLN2, stronger effect = lower value 1.02 | S. cerevisiae deletion strains, locus YPR119W, strain clb2, stronger effect = lower value 1.01 | S. cerevisiae deletion strains, locus YPR141C, strain kar3, stronger effect = lower value 0.993 | S. cerevisiae deletion strains, locus YPR163C, strain tif3, stronger effect = lower value 1.01 | S. cerevisiae deletion strains, locus YPR167C, strain met16, stronger effect = lower value 1.01 | S. cerevisiae deletion strains, strain wtn01, stronger effect = lower value 1 | S. cerevisiae strains, strain wild type, stronger effect = lower value 1.01
